# HT1080 IDH1KD tx – qHTS for induction of synthetic lethality in tumor cells producing 2HG: qHTS for the HT-1080-IDH1KD cell line; 360,000 compounds, 2% hits; Potency, µM (titrated, usually from 46.1 µM), without a hit: top-dose activity, negative = toxicity, most hits filed as cytotoxic; HT-1080 IDH1 knockdown viability, ATP luminescence, 48 h;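 also: potency is read from the fitted curve at half-maximal effect; 0% = DMSO wells and -100% = cell-free medium wells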
#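 HT-1080-IDH1KD cells (IDH1 knocked down), 750/well in RPMI with 5% FBS, treated with compound 48 h at 37 degrees C. Viability by CellTiter-Glo luminescence, normalised to DMSO and no-cell wells; concentration-response curves classed.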
# TDP1 cell noCPT – qHTS for Inhibitors of human tyrosyl-DNA phosphodiesterase 1 (TDP1): qHTS in cells in absence of CPT; DT40 Tdp1-/- hTDP1 cells, no CPT, ATP luminescence, 48 h; 420,000 compounds, 15% hits; AID 686978, 2013; Potency, µM (doses to about 46.2 µM), without a hit: at the top dose activity change, negative = growth inhibition, hits mostly inhibitors; also: potency is read from the fitted curve at half-maximal effect; nearly all actives have a fitted effect of over 55% in size
#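 Chicken DT40 Tdp1-/- cells complemented with human TDP1, screened without camptothecin (DMSO vehicle only), 400 cells/well. Compounds pin-transferred, cells incubated at 37 °C for at least 48 hr. Growth read as ATP-dependent luminescence (CellTiter-Glo, 30 min at RT).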
# HT1080NT lethal – qHTS for induction of synthetic lethality in tumor cells producing 2HG: qHTS for the HT-1080-NT fibrosarcoma cell line | AID 686970, 2013 | Potency, µM (top dose mostly 46.1 µM), inactives show top-dose activity, negative = less viability, hits mostly cytotoxic | 360,000 compounds, 1.6% hits | HT-1080-NT fibrosarcoma viability, CellTiter-Glo ATP luminescence, 48 h;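 also: NT is the 2HG producing partner of a matched IDH1 knockdown line; potency is read from the fitted curve at half-maximal effect; 0% = DMSO-treated cells and -100% = media-only wells without cells; nearly all actives have a fitted effect of over 55% in size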
#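 Viability of the 2HG-overproducing fibrosarcoma line after 48 hours of compound exposure at 37 degrees C was determined by luminescence with CellTiter-Glo, and concentration-effect curves were then fitted and categorized.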
# IL1B secr inh – qHTS for Inhibitors of Inflammasome Signaling: IL-1-beta AlphaLISA Primary Screen; THP-1 LPS/ATP IL-1B secretion, AlphaLISA, 16 h; active compounds read low; activity change, % at 57.5 µM; 360,000 compounds, 4.7% hits; AID 743279, 2014; in the data active = activity change below about -50%; inconclusive = mostly about -30% to -49%
#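 Secreted IL-1B measured by AlphaLISA bead assay after 16 h compound exposure of THP-1 cells; compounds (final up to 57.5 uM) added 1 h before LPS (250 ng/mL) and ATP (1.25 mM) stimulation; lower signal means less secretion.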
# TDP1 cell CPT – qHTS for Inhibitors of human tyrosyl-DNA phosphodiesterase 1 (TDP1): qHTS in cells in presence of CPT; Potency, µM (titrated, usually from 46.2 µM), without a hit: at the highest dose activity change, negative = growth inhibition, usual class: inhibitors; 420,000 compounds, 12% hits; AID 686979, 2013; chicken DT40 Tdp1-/-;hTDP1 cells + 20 nM CPT, ATP luminescence, 48 h; also: potency is read from the fitted curve at half-maximal effect; nearly all actives have a fitted effect of over 55% in size
#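 Cell growth measured by CellTiter-Glo luminescence after a minimum 48 h, 37 C compound exposure with 20 nM CPT in Tdp1-knockout DT40 cells stably expressing hTDP1, seeded 400/well; qHTS titration format.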
# * hit, by the source's call; ? = inconclusive; . = no result given. The list is not random: actives were taken first. Their share in the collection is about 19%. Unless noted, calls follow the shape of the dose curve; as a rule, active = well fitted curve in the direction sought with a large enough effect; inconclusive = small, poorly fitted or top-dose-only effect, or another doubt; inactive = no such curve, though single readings can be large; an effect the other way counts as inactive or inconclusive. Unless noted, % is scaled to controls: 0 for no effect and ±100 for the full control effect.
SMILES,HT1080 IDH1KD tx,TDP1 cell noCPT,HT1080NT lethal,IL1B secr inh,TDP1 cell CPT
Cc1cccc2sc(N(CCN(C)C)C(=O)c3cc(Cl)sc3Cl)nc12,1%,?,9%,-29,?
CCOc1cccc2sc(N(CCCN(C)C)C(=O)c3ccc(S(=O)(=O)N4CCc5ccccc5C4)cc3)nc12,-5%,?,-18%,?,?
Cc1ccc(CN2CCc3nc(SCC(=O)Nc4cccc(C)c4C)[nH]c(=O)c3C2)cc1,.,-5%,.,.,2%
O=C(Nc1cccc2cccnc12)c1ccc(F)cc1,.,?,.,.,-27%
O=C(CNCc1ccccc1)Nc1ccc(Cl)cc1,8.2µM*,?,8.2µM*,1,-17%
CCCCCc1cc(=O)oc2c(C(CCN3CCN(c4ccccc4)CC3)c3ccc(N(C)C)cc3)c(OC)cc(OC)c12 (stereo unspecified),-4%,?,-3%,-16,21µM*
CCOc1ccc(S(=O)(=O)NCCC(=O)NC2CCN(Cc3ccccc3)CC2)cc1,7%,-17%,2%,-1,-16%
Cc1ccc(NC(=O)COC(=O)CSC(=S)N2CCOCC2)cc1C,20%,-6%,24%,1,9%
O=c1ccn([C@@H]2O[C@H](COP(=O)(O)O)[C@@H](O)[C@H]2O)c(=O)[nH]1,.,-21%,.,.,?
CCN(CC)c1ncnc2c1ncn2[C@H]1CN(Cc2cccnc2)C[C@@H](CO)O1,2%,-8%,?,-57*,-22%
CCCCC(=O)Nc1ccc(NC(=O)c2ccc(C)c([N+](=O)[O-])c2)cc1OC,-3%,-29%,-3%,7,-21%
CCN(C(=O)Cn1nc(Cc2ccncc2)c2ccccc2c1=O)c1ccc(OC)cc1,.,?,.,.,-13%
COc1ccc(C2NC(=O)Cc3cc(OC)c(OC)cc32)cc1OC (stereo unspecified),-2%,-17%,-3%,0,-22%
Cc1ccc(Nc2nc(N)nc(CCl)n2)cc1,8.2µM*,?,2.3µM*,.,16µM*
COc1ccccc1NC(=S)NNC(=O)c1ccccc1Br,5%,13µM*,1%,77,16µM*
C=CCNc1cc(C(F)(F)F)nc(-c2ccccn2)n1,0%,?,8%,-5,18µM*
C/C(=C\C(=S)Nc1ccccc1)Nc1ccccc1,-7%,16µM*,0%,6,15µM*
COc1ccc(S(=O)(=O)N/N=c2\oc3c(OC)cccc3cc2S(=O)(=O)c2ccc(C)cc2)cc1OC,-13%,-16%,-20%,-54*,-25%
CC(NC(=O)CCC(=O)Nc1ccccc1O)c1ccccc1 (stereo unspecified),18%,-1%,14%,15,3%
O=[N+]([O-])c1ccc(Sc2ccc(Cl)c(Cl)c2)nc1,-4%,-29%,2%,-58*,?
CN(C)S(=O)(=O)c1cccc(NC(=O)Cc2ccc(-c3ccccc3)cc2)c1,-14%,?,-15%,-6,?
COc1cc(NCCCn2ccc(NC(=O)OCc3ccccc3)nc2=O)cc(OC)c1OC,2%,-14%,8%,-30,-26%
CC[C@]12c3[nH]c4ccc(OC)cc4c3CCN1C(=O)C(CC(=O)NCCCOC)C[C@@H]2C(=O)N1CCN(C(=O)C2CC2)CC1 (stereo partly specified),3%,3%,1%,-2,?
O=C(CCc1ccccc1)OCC(=O)c1cccc([N+](=O)[O-])c1,0%,-15%,-3%,9,-5%
CCN1C(=O)[C@H]2[C@@H](c3ccc(C)cc3)N3C(=O)N(c4cccc(F)c4)C(=O)[C@@]3(C)[C@H]2C1=O,0%,-4%,18%,1,-17%
SMILES,HT1080 IDH1KD tx,TDP1 cell noCPT,HT1080NT lethal,IL1B secr inh,TDP1 cell CPT
COc1ccc(OCc2nn3c(Cn4cnc5ccccc54)nnc3s2)cc1,-22%,?,?,2,21µM*
Fc1ccc(CNc2nc(-c3ccccc3)cc(C(F)(F)F)n2)cc1,.,?,.,.,21µM*
Cc1ccccc1Cn1c(O)c(N=NC(=S)Nc2ccccc2F)c2ccccc21,-13%,6.5µM*,-13%,-9,5.8µM*
C[C@]12C(=O)N(c3ccc(F)cc3)C(=O)N1[C@@H]1c3ccccc3OC[C@@H]1[C@H]2c1ccccc1,-23%,18µM*,0%,-10,?
Cc1ccc(S(=O)(=O)N(C)C)cc1NC(=O)CSc1nnc(C2CC2)n1C1CC1,4%,-1%,3%,13,-1%
CCCN1C(=O)/C(=C\c2ccncc2)SC1=Nc1ccccc1,-13%,?,-11%,-98*,?
COc1ccccc1Cc1c(C(C)(C)C)nc2ccc(C)cn12,?,9.2µM*,?,6,0.65µM*
Cc1cc(C(=O)Nc2ccc(OCc3ccccc3)cc2)c(C)o1,?,?,?,-60*,?
COc1ccccc1OCC(=O)NNC(=O)c1ccc2c(=O)n3c(nc2c1)CCC3,12%,1%,10%,?,13%
COC(=O)CCCCC1SCC2NC(=O)NC21O (stereo unspecified),15%,-27%,6%,-113*,-1%
Cc1nccc(-c2cccc(N/N=C(\C#N)C(=O)c3ccccc3)c2)n1,?,10µM*,?,4,21µM*
N#CCCN(Cc1ccccc1)C(C(=O)NC1CCCCC1)C1CC1 (stereo unspecified),0%,15µM*,13%,8,16µM*
Cc1cc(Cl)ccc1OCCCC(=O)NCCN1C(=O)S/C(=C\c2cccnc2)C1=O,?,16µM*,-28%,-54*,?
CCCNC(=O)C1(C)CCN1C(=O)c1ccccc1CCc1ccccc1 (stereo unspecified),0%,?,?,1,?
Cc1ccc(CCNC(=O)c2c[nH]c3ccc(S(=O)(=O)Nc4cccc(C(F)(F)F)c4)cc3c2=O)cc1,.,?,.,.,21µM*

# Source: PubChem (National Center for Advancing Translational Sciences (NCATS))
